According to ChEMBL document CHEMBL1961873, “Compounds: GSK PKIS; Assays: Nanosyn kinase panel” (2012):

Experiments:
[1] = biological target: Tyrosine-protein kinase SYK (Homo sapiens) (UniProt P43405); settings: at 1 µM
[2] = biological target: T1, Tyrosine-protein kinase Tec (Homo sapiens) (UniProt P42680); settings: at 0.1 µM
T1 sequence (whole entry): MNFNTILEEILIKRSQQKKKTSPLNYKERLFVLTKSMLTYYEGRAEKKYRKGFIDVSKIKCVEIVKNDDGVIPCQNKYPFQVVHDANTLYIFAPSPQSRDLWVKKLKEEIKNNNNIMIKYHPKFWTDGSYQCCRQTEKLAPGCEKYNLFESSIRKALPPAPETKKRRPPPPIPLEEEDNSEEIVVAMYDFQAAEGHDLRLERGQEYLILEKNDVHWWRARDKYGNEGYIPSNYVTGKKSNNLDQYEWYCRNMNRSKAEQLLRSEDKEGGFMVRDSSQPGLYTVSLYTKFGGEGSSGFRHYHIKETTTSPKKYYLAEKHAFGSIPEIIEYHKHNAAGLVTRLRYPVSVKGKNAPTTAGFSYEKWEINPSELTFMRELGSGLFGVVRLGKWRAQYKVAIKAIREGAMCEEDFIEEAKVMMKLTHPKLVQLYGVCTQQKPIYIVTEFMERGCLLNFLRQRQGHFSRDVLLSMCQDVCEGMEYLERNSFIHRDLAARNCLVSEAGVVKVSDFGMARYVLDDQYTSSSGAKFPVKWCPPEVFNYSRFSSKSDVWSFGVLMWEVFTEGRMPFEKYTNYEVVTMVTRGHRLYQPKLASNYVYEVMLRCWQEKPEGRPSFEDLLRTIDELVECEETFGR

[3] = biological target: T1, Tyrosine-protein kinase Tec (Homo sapiens); settings: at 1 µM
[4] = biological target: Angiopoietin-1 receptor (Homo sapiens) (UniProt Q02763); settings: at 0.1 µM
Sequence of Angiopoietin-1 receptor (Homo sapiens) (Q02763 whole entry): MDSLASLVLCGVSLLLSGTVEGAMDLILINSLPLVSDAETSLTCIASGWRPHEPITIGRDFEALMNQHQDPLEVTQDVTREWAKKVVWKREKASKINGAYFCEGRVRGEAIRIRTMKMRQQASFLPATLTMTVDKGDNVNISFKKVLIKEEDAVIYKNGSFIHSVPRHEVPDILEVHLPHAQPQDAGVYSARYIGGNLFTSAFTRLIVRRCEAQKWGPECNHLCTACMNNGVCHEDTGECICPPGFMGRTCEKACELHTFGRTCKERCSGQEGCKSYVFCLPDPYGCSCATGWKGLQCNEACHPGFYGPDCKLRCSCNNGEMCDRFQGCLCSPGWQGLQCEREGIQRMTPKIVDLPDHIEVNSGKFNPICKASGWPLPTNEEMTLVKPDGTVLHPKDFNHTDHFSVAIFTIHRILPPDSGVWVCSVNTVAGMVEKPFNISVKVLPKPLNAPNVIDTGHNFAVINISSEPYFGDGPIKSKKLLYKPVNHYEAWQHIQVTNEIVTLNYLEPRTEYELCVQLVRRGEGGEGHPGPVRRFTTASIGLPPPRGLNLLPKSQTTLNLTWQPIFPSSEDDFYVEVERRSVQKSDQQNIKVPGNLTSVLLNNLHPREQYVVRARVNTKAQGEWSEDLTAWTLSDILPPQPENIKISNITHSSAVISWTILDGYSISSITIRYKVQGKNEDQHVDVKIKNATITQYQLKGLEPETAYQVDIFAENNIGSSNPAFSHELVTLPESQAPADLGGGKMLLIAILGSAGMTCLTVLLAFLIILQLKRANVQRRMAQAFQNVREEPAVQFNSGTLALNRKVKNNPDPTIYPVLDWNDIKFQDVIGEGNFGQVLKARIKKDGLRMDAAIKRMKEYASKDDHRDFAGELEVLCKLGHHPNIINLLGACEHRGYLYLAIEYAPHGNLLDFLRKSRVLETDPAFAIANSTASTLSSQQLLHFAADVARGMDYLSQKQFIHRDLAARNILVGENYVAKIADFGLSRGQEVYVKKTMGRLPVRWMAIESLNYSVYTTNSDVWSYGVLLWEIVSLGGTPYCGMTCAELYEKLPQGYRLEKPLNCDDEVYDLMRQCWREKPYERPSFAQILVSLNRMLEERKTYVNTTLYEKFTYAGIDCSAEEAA

[5] = biological target: Angiopoietin-1 receptor (Homo sapiens) (UniProt Q02763); settings: at 1 µM
[6] = biological target: T2, Non-receptor tyrosine-protein kinase TNK1 (Homo sapiens) (UniProt Q13470); settings: at 0.1 µM
T2 sequence (whole entry): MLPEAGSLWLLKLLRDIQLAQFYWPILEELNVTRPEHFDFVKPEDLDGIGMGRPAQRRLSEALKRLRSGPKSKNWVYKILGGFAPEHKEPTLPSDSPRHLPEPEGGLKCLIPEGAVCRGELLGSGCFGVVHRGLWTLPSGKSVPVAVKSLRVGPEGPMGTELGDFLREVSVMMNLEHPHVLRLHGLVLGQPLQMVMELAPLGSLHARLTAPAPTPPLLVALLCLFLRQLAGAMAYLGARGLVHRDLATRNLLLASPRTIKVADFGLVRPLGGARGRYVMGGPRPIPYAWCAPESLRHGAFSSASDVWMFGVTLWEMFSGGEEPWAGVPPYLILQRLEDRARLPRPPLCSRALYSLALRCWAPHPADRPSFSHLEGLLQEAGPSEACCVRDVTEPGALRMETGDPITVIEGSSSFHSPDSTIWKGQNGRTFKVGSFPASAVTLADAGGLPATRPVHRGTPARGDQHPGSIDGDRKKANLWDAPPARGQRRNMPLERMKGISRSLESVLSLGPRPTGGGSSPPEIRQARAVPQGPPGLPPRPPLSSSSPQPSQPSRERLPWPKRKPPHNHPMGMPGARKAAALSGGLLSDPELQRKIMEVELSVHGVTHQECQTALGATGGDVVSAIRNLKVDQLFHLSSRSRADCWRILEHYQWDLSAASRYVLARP

[7] = biological target: T2, Non-receptor tyrosine-protein kinase TNK1 (Homo sapiens); settings: at 1 µM
[8] = biological target: Activated CDC42 kinase 1 (Homo sapiens) (UniProt Q07912); settings: at 0.1 µM
Sequence of Activated CDC42 kinase 1 (Homo sapiens) (Q07912 whole entry, looked up): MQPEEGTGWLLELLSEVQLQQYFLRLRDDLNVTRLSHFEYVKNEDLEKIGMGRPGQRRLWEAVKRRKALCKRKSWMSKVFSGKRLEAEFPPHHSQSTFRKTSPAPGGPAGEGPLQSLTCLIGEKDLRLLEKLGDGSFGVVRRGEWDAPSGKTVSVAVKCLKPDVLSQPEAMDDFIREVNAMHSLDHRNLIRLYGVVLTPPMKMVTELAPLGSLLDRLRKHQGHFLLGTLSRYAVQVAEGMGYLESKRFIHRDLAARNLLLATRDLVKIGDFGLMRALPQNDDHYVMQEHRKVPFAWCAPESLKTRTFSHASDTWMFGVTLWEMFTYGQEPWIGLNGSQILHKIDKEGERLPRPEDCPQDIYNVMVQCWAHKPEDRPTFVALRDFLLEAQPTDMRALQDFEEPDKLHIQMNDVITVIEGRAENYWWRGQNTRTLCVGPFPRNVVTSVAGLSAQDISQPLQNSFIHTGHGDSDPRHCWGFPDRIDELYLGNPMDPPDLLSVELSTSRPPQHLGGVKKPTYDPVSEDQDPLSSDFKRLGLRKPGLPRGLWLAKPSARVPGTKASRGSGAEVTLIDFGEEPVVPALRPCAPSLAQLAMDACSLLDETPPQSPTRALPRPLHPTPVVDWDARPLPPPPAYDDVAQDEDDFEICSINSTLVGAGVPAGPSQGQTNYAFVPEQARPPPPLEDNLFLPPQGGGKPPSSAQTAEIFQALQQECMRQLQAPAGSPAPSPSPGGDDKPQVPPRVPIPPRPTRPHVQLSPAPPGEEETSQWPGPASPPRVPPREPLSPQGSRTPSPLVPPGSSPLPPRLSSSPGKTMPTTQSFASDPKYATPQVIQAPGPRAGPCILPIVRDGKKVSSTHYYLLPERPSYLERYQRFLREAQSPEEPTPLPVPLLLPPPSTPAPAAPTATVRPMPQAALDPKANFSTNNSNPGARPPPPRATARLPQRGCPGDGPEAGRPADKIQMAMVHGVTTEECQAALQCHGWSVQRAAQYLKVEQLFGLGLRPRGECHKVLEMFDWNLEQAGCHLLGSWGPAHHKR

[9] = biological target: Activated CDC42 kinase 1 (Homo sapiens) (UniProt Q07912); settings: at 1 µM
[10] = biological target: High affinity nerve growth factor receptor (Homo sapiens) (UniProt P04629); settings: at 0.1 µM;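 note: each value is a mean of replicate percent inhibition readings against TRKA kinase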
Sequence of High affinity nerve growth factor receptor (Homo sapiens) (P04629 33-796 limits assumed): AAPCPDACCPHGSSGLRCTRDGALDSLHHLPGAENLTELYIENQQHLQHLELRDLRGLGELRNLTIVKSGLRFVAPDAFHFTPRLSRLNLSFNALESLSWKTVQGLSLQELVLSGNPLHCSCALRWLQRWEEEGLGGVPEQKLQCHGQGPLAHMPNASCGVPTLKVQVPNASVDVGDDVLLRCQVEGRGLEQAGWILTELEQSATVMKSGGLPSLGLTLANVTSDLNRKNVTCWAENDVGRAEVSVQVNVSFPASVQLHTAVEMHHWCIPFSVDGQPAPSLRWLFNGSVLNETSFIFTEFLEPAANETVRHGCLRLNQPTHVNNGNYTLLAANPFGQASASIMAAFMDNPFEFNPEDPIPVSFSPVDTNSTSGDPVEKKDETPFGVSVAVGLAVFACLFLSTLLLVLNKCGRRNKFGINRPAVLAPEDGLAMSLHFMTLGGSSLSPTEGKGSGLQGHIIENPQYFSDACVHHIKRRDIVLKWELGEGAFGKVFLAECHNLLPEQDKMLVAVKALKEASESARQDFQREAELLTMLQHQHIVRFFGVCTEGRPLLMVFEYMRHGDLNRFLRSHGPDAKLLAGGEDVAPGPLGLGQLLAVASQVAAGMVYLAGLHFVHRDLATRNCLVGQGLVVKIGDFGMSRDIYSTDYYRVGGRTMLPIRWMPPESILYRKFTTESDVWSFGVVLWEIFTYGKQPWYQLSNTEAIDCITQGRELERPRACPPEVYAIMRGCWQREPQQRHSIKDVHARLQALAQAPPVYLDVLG

Structure (SMILES) | inhibition [1] | inhibition [2] | inhibition [3] | inhibition [4] | inhibition [5] | inhibition [6] | inhibition [7] | inhibition [8] | inhibition [9] | inhibition [10]
CC1=C(C(=O)Nc2ccc3[nH]ncc3c2)C(c2ccc(F)cc2)NC(=O)N1 (centres undefined) | 1.72% | 2.11% | 2.37% | 0.66% | 3.1% | 4.95% | 31.2% | 0.84% | 3.68% | 0.85%
NC(=O)c1cccc(Nc2nccc(Nc3cccc4[nH]ncc34)n2)c1 | 25.4% | 17.4% | 62.5% | 9.12% | 47.5% | 6.88% | 58.3% | 5.44% | 47.8% | 0.29%
O=C1Nc2ccc(C(=O)c3ccco3)cc2C1=Cc1cc(Cl)c(O)c(Cl)c1 | -0.93% | 3.56% | 9.55% | 2.1% | 3.01% | 38.9% | 85.3% | 1.92% | 6.27% | 4.97%
COc1cc2c(cc1Nc1nc(N3CCc4ccccc43)c3cc[nH]c3n1)N(C(=O)CN(C)C)CC2 | -0.01% | 2.67% | 7.6% | -0.77% | 1.37% | 1.17% | 12% | 0.63% | 1.93% | 0.79%
COc1ccc(-c2ccncc2)cc1C(N)=O | 0.26% | 6.14% | 5.31% | 5.23% | 6.4% | 3.12% | 5.16% | 1.17% | 2.39% | 1.19%
CCn1c(-c2nonc2N)nc2c(C#CC(C)(C)O)nc(OC[C@@H](N)c3ccccc3)cc21 | 1.52% | 1.68% | 6.92% | 1.25% | 10.4% | -2.6% | 2.87% | 0.28% | 5.21% | -0.3%
Nc1ncnc2occ(-c3ccc(NC(=O)Nc4cccc(C(F)(F)F)c4)cc3)c12 | – | 1.64% | 5.89% | 56.4% | 74.4% | 7.73% | 52.8% | 0.8% | 1.54% | 63.9%
COC(=O)Nc1nc2cc(Oc3cccc(NC(=O)Nc4cc(C(F)(F)F)ccc4F)c3)ccc2[nH]1 | -0.22% | 1.48% | 2.64% | 1.09% | 5.44% | -0.45% | -3.58% | -0.5% | -1.08% | -2.72%
O=C1NC(=O)C(c2ccc(Cl)cc2)=C1Nc1ccc(Cl)c(C(=O)O)c1 | -0.32% | -1.66% | -1.1% | -0.19% | 3.01% | -3.22% | 0.53% | -0.36% | -0.48% | 0.44%
CCn1c(-c2nonc2N)nc2c(N3CCCC3)nccc21 | 2.9% | -1.85% | -3.76% | 0.7% | 0.05% | -3.68% | -3.3% | -0.78% | -0.6% | 1.23%
N#Cc1c(NC(=O)c2cccc3ccccc23)sc2c1CCCC2 | 2.16% | 2.31% | 3.43% | 2.34% | 6.02% | 1.31% | -2.02% | 0.12% | 0.56% | 3.35%
CCn1c(-c2nonc2N)nc2ccncc21 | 1.46% | 2.56% | 3.46% | 2.16% | 2.72% | 3.44% | -5.95% | -0.95% | -2.72% | 0.03%
COc1ccc(-c2nn3ncccc3c2-c2ccnc(Nc3ccc(Cl)c(C(F)(F)F)c3)n2)cc1 | -1.11% | 1.4% | 1.86% | 4.94% | 4.42% | 0.89% | 13.3% | 0.86% | 1.6% | -2.59%
COC(=O)Nc1nc2cc(Oc3ccc(NC(=O)Nc4cccc(C(=O)O)c4)cc3)ccc2[nH]1 | -0.23% | -2.22% | 0.87% | 1.97% | 7.16% | -0.91% | 17.4% | -0.08% | 0.6% | 1.98%
NS(=O)(=O)c1ccc(N/N=C2\C(=O)Nc3ccc(C(=O)NCCc4c[nH]cn4)cc32)cc1 | -0.45% | 5.46% | 12.1% | 1.64% | 3.16% | 1.59% | 10.1% | 1.35% | 2.72% | 5.55%
CCCN1CCC=C(c2ccc(Nc3nc(Nc4ccccc4C(N)=O)c4cc[nH]c4n3)c(C)c2)C1 | 1.61% | 6.08% | 8.24% | 3.32% | 3.76% | 26.4% | 70.1% | 1% | 12.7% | 2.13%
CNC(=O)c1cncc(/C=C/c2c(Cl)cccc2Cl)c1 | 1% | 5.68% | 23.4% | 5.91% | 3.57% | 8.81% | 38.8% | 0.26% | 11% | 2.22%

Structure (SMILES) | inhibition [1] | inhibition [2] | inhibition [3] | inhibition [4] | inhibition [5] | inhibition [6] | inhibition [7] | inhibition [8] | inhibition [9] | inhibition [10]
COc1ccc(COc2ccc(Cc3cnc(N)nc3N)cc2OC)cc1 | 0.65% | 1.62% | 2.91% | 2.2% | 8.78% | 0.7% | -8.3% | 2.24% | 3.64% | 32.4%
CS(=O)(=O)CCNCc1ccc(-c2ccc3ncnc(Nc4ccc(OCc5ccccc5)c(Cl)c4)c3c2)o1 | 1.51% | -0.91% | 0.89% | 7.47% | 9.67% | 2.4% | 11.3% | -0.1% | 0.61% | 2.31%
COc1cc2ncn(-c3cc(O[C@H](C)c4ccccc4Cl)c(C(N)=O)s3)c2cc1OC | -0.3% | 5.59% | 19.3% | 12.7% | 41.7% | 17.7% | 70.8% | 6.31% | 28.2% | 1.31%
Fc1cccc(COc2ccc(Nc3ncnc4cc(-c5ccc[nH]5)sc34)cc2Cl)c1 | 2.33% | -0.22% | 3.69% | 2.27% | 8.54% | 1.22% | 1.7% | 0.28% | 0.88% | 2.39%
CS(=O)(=O)Nc1ccc(N/C=C2\C(=O)Nc3ccccc32)cc1 | -3.83% | -2.97% | 0.17% | 0.36% | 2.36% | -2.85% | 6.96% | -0.49% | 1.32% | 5.97%
CC(=O)Nc1cccc(C#Cc2cncnc2Nc2ccc(OCc3cccc(F)c3)c(Cl)c2)n1 | -0.2% | -0.56% | 0.51% | -1.08% | 2.93% | -0.47% | 13.1% | -0.48% | 2.35% | -4.25%
CC1=C(C(=O)Nc2ccc3[nH]ncc3c2)C(c2ccc3ccccc3c2)CC(=O)N1 (centres undefined) | 2.59% | 2.81% | 9.73% | 3.02% | 8.68% | 3.25% | 22.4% | 2.91% | 20.3% | 3.43%
COc1cc2ncn(-c3cc(OCc4ccccc4C(F)(F)F)c(C(N)=O)s3)c2cc1OC | -7.75% | -1.86% | 7.03% | 6.11% | 20.9% | 12.5% | 59.1% | 0.63% | 6.53% | 2.57%
O=C1NC(=O)C(N2CCc3ccccc32)=C1c1ccc(Cl)cc1 | -1.26% | 6.1% | 9.11% | 5.59% | 8.86% | 4.03% | -0.43% | 3.17% | 1.5% | 4.36%
CCN1CCC(CC(=O)Nc2n[nH]c3nc(-c4cccs4)c(Br)cc23)CC1 | 0.14% | -2% | -2.77% | 9.68% | 11.1% | -7.55% | 4.72% | -0.98% | -0.2% | -0.5%
COc1ccc(-c2coc3ncnc(N)c23)cc1 | -0.96% | 3.6% | 5.59% | 2.58% | 7.38% | 0.94% | -4.86% | 0.34% | 1.05% | 1.6%
COc1ccc2cc(-c3c(-c4ccncc4)nc(-c4ccc([S+](C)[O-])cc4)n3C)ccc2c1 (centres undefined) | -1.16% | 4.18% | 5.59% | 53.3% | 83.2% | 4.52% | 8.26% | 0.59% | 0.47% | 2.78%
COc1ccccc1Nc1ncc(-c2ccccc2)o1 | -4.41% | 2.21% | 7.28% | 0.33% | 6.44% | 3.82% | 13.8% | 0.63% | 3.33% | 1.73%
O=C(Nc1n[nH]c2nc(-c3ccco3)c(Br)cc12)C1CC1 | -0.45% | 4.92% | 9.1% | 7.26% | 13.7% | 2.22% | -0.4% | 0.93% | 0.24% | 3.1%
Fc1cccc(COc2ccc(Nc3ncnc4sc(-c5cccs5)cc34)cc2Cl)c1 | 1.01% | -0.73% | 1.47% | 1.07% | 2.01% | 3.5% | 4.12% | -0.19% | 1.13% | 1.3%
Cc1ccc(NC(=O)c2ccnc(N3CCCC3)c2)cc1-c1ccc(C(=O)NCC2CC2)cc1 | -1.46% | 0.49% | 3.83% | 1.03% | 5.42% | 2.43% | -2.64% | 1.07% | 1.27% | 1.92%
CS(=O)(=O)CCNCc1nc(-c2ccc3ncnc(Nc4ccc(F)c(Cl)c4)c3c2)cs1 | -0.34% | 3.79% | 9.13% | 7.71% | 5.89% | 4.58% | 27.1% | 0.19% | 2.87% | 3.85%
